# According to the supplement of paper PMC6555819:
# System: PPARg:RXRa 30nM:10nM, anti-RXR (NR concentration 30 nM, RXRa partner concentration 10 nM)
# Experiment: PBM binding z-score (relative to random genomic background probes); higher = stronger binding; sequences stand for … in GC…GCGATTGACAGCGTAGAATGAAGG
# Summary of the method: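 Ligand-free nuclear receptor dimers were applied to custom Agilent 4×180K protein-binding microarrays whose double-stranded probes carried direct-repeat seeds, single-nucleotide variants, half-site ablations and random human genomic background sequences in 34-nt variable regions. Incubation lasted 1 h. Binding z-scores were computed against the random background probes from regression-normalized fluorescence.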
row,Sequence,PBM binding z-score
1,CGTCCAAGGTCAAAGGTCACTGAAGAGATGACGG,11
2,CAAACTAGGTCACGAAAGGGCAAAGTCGAATGAC,6.2
3,CGAACTAGGTCACCAGGACCGTGAAGAGGTTGGA,4.02
4,CGTCCAAGGTCAATTCTAGGTCAGTGAAAGCATT,1.17
5,CGTCCAACGTCAAGGTCAGTGAAAGAGACTCGAA,-0.429
6,TAGCCTAGGTCATGGGCCAGTTTACCACGCGAAC,0.612
7,CGAACTAGGTCACAGGACAGTGAAAGGCGACGTA,4.65
8,ATATGTAGGTCATCGGGTCATTCAGTTTGCGCAT,6.72
9,CGAACTAGGTCCTTGACAGGACAGTGAATAGTAA,-0.201
10,AAAATGAGGTTAAGATCAGGGAAACAGAATACAT,1.16
11,GCTTACGGGTCAAAGGTTATAGTATGAATAGAAT,8.51
12,CGAACTAGCTCAAGGACAGTGAATCTCCGCACGC,-0.374
13,CGCACTAGGTCACCAGGACAGTGAAGAGGTTGGA,4.56
14,CAAACCAGGTCACGAAAGGTCAAAGTCGAATGAC,5.15
15,ATACCAAGGTGATCGTGAGTTCGTTGATACTAAC,0.101
16,ACTAGTGGGTCAGCTGAGGTCACACACAATTCGG,3.12
17,CAAGCTAGGTCAAGAGGTCAAAGTCCGCTTCCCG,4.04
18,GCTATTAGGTGAAAGGGCAACCGAATGATTCTCG,8.54
19,CCGACTGGGGCAAAGGTTACGATACTCAGTACGA,9.53
20,GGAACTAGGGCAAAGTTGATAGCATCTGTCGACG,8.63

row,Sequence,PBM binding z-score
1,CCTACTGGGCCAAAAAGGCCATTGATGCCGATAA,-0.443
2,CCTACTGGGCCACGAAAGGTCCTTGATTCAGTGA,-0.391
3,CGAACTAGGTCAAAGGACAGTGTAAGGCGACGTA,6.9
4,ACTAGTTGTTCAGCTGAGGTCACACACAATTCGG,0.705
5,CGTCTAAGGTCAGCAGGTCAGTGAAAGCGACGTG,1.6
6,CCTACTGGGCCAAGGTCATAGATCAGTCAAAGCA,2.23
7,TAGCCTAGGTCATTGGGCCAGTATAGTACGCATC,0.801
8,CAACCTAGGTCACGAAAGGTCAAAGTCGAATGAC,4.53
9,ATATGTAGGTGAGGGTCATTCAGAAAGTAGGGAA,4.94
10,ATCGAAAGGTCGAAAGTGAGTATACCCACCCGAA,1.05
11,GATTCAGGGTCAGCTAGAGGCCAGAGTATGGAAA,1.13
12,CGATCTAGGTCACCAGGACAGTGAAGAGGTTGGA,4.33
13,CTAACTAGGTCACCGGAAGGTCAAAGTCCGCATG,6.41
14,CGTCCAAGGTCAGCAGGTGAGTGAAAGCGACGTG,0.511
15,TCTGCTTGGTCAACGATGGTCAGCTAATCTGCTA,1.65
16,CAAACTAGGTCACGAAAGGTCAACGTCGAATGAC,7.57
17,CGTCCAAGGTCAATGCTAGCTCAGTGAAAGCATT,0.365
18,GCTGCAAGGTCAACTGATGGTCAGCTAAAGCTCG,1.77
19,TAGCCTAGGTCATTCAGGGGCCAGAATAGAAAGC,0.331
